The panel holds about 83,000 compounds, 20% with a hit somewhere; the sample as a whole holds those more often.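 Note: values are percent growth. 100 is the growth of untreated cells, values between 100 and 0 indicate rising inhibition; between -100 and 0 indicates cell death.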 Activity calls are given as the source filed them.

The text below walks through data of PubChem BioAssay (NCI).

In the experiment the test system is CAKI-1 renal. In words: NCI-60 one-dose screen, 48 h (100 = growth as untreated, 0 = no growth, -100 = all killed). The following applies: 10 µM unless noted. Here is the method:
Growth inhibition of the CAKI-1 human tumor cell line is measured as a screen for anti-cancer activity. Cells are grown in 96 well plates and exposed to the test compound for 48 hours. Compounds are tested at a single concentration, which is 10^-5 M for most compounds. The reported endpoint is percent growth (GI% or GIPRCNT), where numbers from 0 - 100% represent growth inhibition, and numbers from -100% - 0 represent cell death. For example, a value of 40 represents 60% growth inhibition. A value of 0 means no net growth occurred over the course of the experiment. A value of -40 indicates 40% of cells at the beginning of the experiment died by the end of the experiment. A value of -100 means all cells are dead at the end of the experiment.
NCI-60 Human Tumor Cell Lines Screen was performed using the standard one-dose NCI protocol, which is described in more detail at https://dtp.cancer.gov/discovery_development/nci-60/default.htm.
Compounds with GIPRCNT values below 10 were considered active. Activity score was based on GIPRCNT using the following formula: […]
Score is 0 for GIPRCNT values of 100 or above, 50 for GIPRCNT values of 0, and 100 for GIPRCNT values of -100.
As for `CCOC(=O)C1CCNC(=O)C1=O` (stereo not given), the growth was 97.8% (inactive).

For the compound `Cn1c(=O)cc(NC(=O)CN2CCN(c3cc4c(cc3F)c(=O)c(C(=O)O)cn4C3CC3)CC2)[nH]c1=O`, the growth is 88.2% (inactive).

Consider `COc1ccc2[nH]c(=O)c(/C=N/Nc3nc(-c4ccccc4)cs3)c(O)c2c1`, for which the growth was 43.7% (inactive).

Consider `O=C(c1c[nH]c(=O)c(-c2ccccc2)c1)c1ccccc1O`, for which the growth is 85% (inactive).

With `O=S(=O)(NCCCNc1nccc(-n2ccc3cccnc32)n1)c1ccc(Br)cc1`, the growth was 94.2% (inactive).

Turning to `O=C(O)/C=C/C(=O)c1ccc(Cl)cc1`, the growth is 107% (inactive).

On to `COc1ccc(NC(=O)c2c(Nc3ccc(OC)cc3OC)n[nH]c2N)c(OC)c1`, for which the growth was 94.9% (inactive).

Turning to `COc1ccc(-c2ccc(C)n2-c2ccc(-c3nc4ccccc4s3)cc2)cc1`, the growth is 76% (inactive).

Regarding `Cc1ccc(C(=O)NCCCNc2nccc(-n3ccc4cccnc43)n2)cc1`, the growth is 96.6% (inactive).

With `COc1ccc(C2C=C(c3ccc(OC)c(OC)c3)N=C3SC=C(C)N32)c(Br)c1` (stereo not given), the growth was 99.9% (inactive).

As for `N[C@H]1CN(C(=O)c2cc3cc(Br)c(F)c(F)c3[nH]2)C[C@@H]1O`, the growth was 79.4% (inactive).

As for `COc1cc(C2C3=C(COC3=O)Nc3cc4c(cc32)CCC4)cc2c1OCO2` (stereo not given), the growth was 37.2% (inactive).

Take `COc1cccc(CC(C)=C(c2ccc(OCCN3CCCCC3)cc2)c2ccc(OCCN3CCCCC3)cc2)c1`: the growth is -46.8% (active).

`COc1ccc(-c2c(N)n[nH]c2-c2cc(OC)c3c(c2)OCCO3)cc1`: the growth is 70.3% (inactive).

`CC(C)(C)n1cc(-c2ccnc(NCCCNS(=O)(=O)c3ccc(C(F)(F)F)cc3)c2)c(-c2cccc(O)c2)n1`: the growth is 37.8% (inactive).

With `C=C1CCC2C(C)(CO)C(O)CCC2(C)C1C/C=C1/C(=O)OCC1O/C=C/c1ccccc1` (stereo not given), the growth is 77.1% (inactive).

With `COc1ccc(S(=O)(=O)n2ccc(-c3ccc4c(c3)CCC(C)(C)O4)n2)cc1OC`, the growth was 58.3% (inactive).

For the compound `O=C(NCCCNc1nccc(-n2ccc3cccnc32)n1)c1c(F)cccc1F`, the growth was 86.3% (inactive).

Consider `COc1ccc(CN2CCc3c(Sc4ccccc4)nc(N)nc3C2=O)c(OC)c1`, for which the growth is 27.7% (inactive).

As for `c1ccc(-c2nc(N3CCNCC3)c3nc(-c4ccccc4)oc3n2)cc1`, the growth was -85.3% (active).

On to `Cc1[nH]c2ccc(F)cc2c1CCNC(=O)C1CCN(C(=O)c2ccccc2)CC1`, for which the growth was 68.2% [25 µM] (inactive).

With `O=C(CCl)N(C1CCCCC1)C1CCCCC1`, the growth is 98.7% (inactive).

Turning to `Cn1c2ccc(Br)cc2c2c3c(c4c5ccccc5[nH]c4c21)C(=O)N(O)C3=O`, the growth is -76.6% (active).

In the case of `CN1C=CN(Cc2ccc(-c3ccccn3)nc2)[CH-]1.CN1C=CN(Cc2ccc(-c3ccccn3)nc2)[CH-]1.[Au+3]`, the growth is 67.6% (inactive).

Regarding `COc1ccc(/C=C2/C(=O)NC(SCC(=O)N3CCN(c4cc5c(cc4F)c(=O)c(C(=O)O)cn5C4CC4)CC3)=NC2N)cc1OC` (stereo not given), the growth is 94.5% (inactive).

For `CCCCOc1ccc(/C=C2/SC(N3CCCC3)=NC2=O)cc1`, the growth is 96.8% (inactive).

With `CCOC(=O)C1=C(C)NC(C)=C(C(=O)OCC)C1(C)C`, the growth was 107% (inactive).

Regarding `Cc1ccc(/C=C2\CN(C(=O)CCN3CCC(=NO)CC3)C/C(=C\c3ccc(C)cc3)C2=O)cc1`, the growth is 5.48% (active).

Take `Cc1csc(NC(c2ccc(Br)cc2)c2c(C)nc3ccccn23)n1` (stereo not given): the growth is 80.8% (inactive).

As to `Cc1ccc(S(=O)(=O)NCCCNc2cc(-c3cn(C(C)(C)C)nc3-c3cccc(O)c3)ccn2)cc1`, the growth is 59.7% (inactive).

In the case of `O=c1[nH]c(-c2ccccc2)nc(CN2CCCCC2)c1O`, the growth is 91.5% (inactive).

Regarding `COc1ccc(/C(C#N)=C/c2cc(OC)c(OC)c(OC)c2)cc1`, the growth was 50% (inactive).

For `O=C(NCCNc1nccc(-n2ccc3cccnc32)n1)c1ccc(C(F)(F)F)cc1`, the growth is 87.6% (inactive).

As for `CCn1c2ccccc2c2cc(NC(=O)Nc3ccc([N+](=O)[O-])cc3C)ccc21`, the growth is -4.18% (active).

Take `OB(O)c1cccc(-c2nc3ccc4[nH]ncc4c3c3c2CCCC3)c1F`: the growth is -24.3% (active).

With `CC(C)(C)n1cc(-c2ccnc(NCCNS(=O)(=O)c3ccc(C(F)(F)F)cc3)c2)c(-c2cccc(O)c2)n1`, the growth is 65.9% (inactive).

Regarding `O=C1C2(c3ccccc3)C(c3ccccc3)=C(c3ccccc3)C1(c1ccccc1)C1CC=CC12` (stereo not given), the growth is 52.6% (inactive).

On to `O=C(N/N=C/C=C\c1ccccc1)C(=O)N/N=C/C=C/c1ccccc1`, for which the growth was 105% (inactive).

As to `O=C(O)Cc1cccc(=O)c(O)c1C(=O)O`, the growth was 96.1% (inactive).

On to `C=C(C)[C@@H]1C[C@H](O)Cc2cc(F)ccc2N1`, for which the growth is 91.4% (inactive).
